Some test systems named below: SK-MEL-2 melanoma; EKVX NSCLC; SN12C renal; UO-31 renal; TK-10 renal; ACHN renal; CAKI-1 renal; A498 renal; CCRF-CEM leukemia; MOLT-4 leukemia; SR leukemia; RPMI-8226 leukemia; OVCAR-8 ovarian; OVCAR-5 ovarian; OVCAR-4 ovarian; SK-OV-3 ovarian; IGROV1 ovarian; OVCAR-3 ovarian; HS 578T breast; NCI/ADR-RES ovarian.
Common to all, as to experiment: NCI-60 one-dose screen, 48 h (100 = growth as untreated, 0 = no growth, -100 = all killed)
Holding throughout (conditions): 10 µM unless noted

The structures appear in SMILES notation. About 83,000 compounds went through this panel and 20% of them were active in at least one assay; those are over-represented in the sample as a whole.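 Percent growth is the endpoint: 0 to 100 indicates growth inhibition (40 means 60% inhibition), 0 means no net growth, and negative values indicate cell death.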 Unmarked numbers belong to inactive results. The source made the active and inactive calls. How the source made its calls: active means growth percent below 10; inactive means the rest.

Regarding `COc1ccc2c(c1)C(Sc1ccc(F)cc1)c1c(nc(N)c(C#N)c1N)O2` (stereo not given), the growth was 97% in the test on SK-MEL-2 melanoma; 87.1% in the test on EKVX NSCLC; 78.5% in the test with SN12C renal; 39.8% with UO-31 renal; 103% in the test with TK-10 renal; 86.6% in the test with ACHN renal. Further, the growth is 84.9% in the test with CAKI-1 renal; 101% with A498 renal; 1.67% (active) with CCRF-CEM leukemia; 53.9% in the test on MOLT-4 leukemia; 38% with SR leukemia; 71.7% with RPMI-8226 leukemia. For the same molecule, the growth with OVCAR-8 ovarian is 90.1%; in the test on OVCAR-5 ovarian, 122%; with OVCAR-4 ovarian, 97.8%; in the test on SK-OV-3 ovarian it was 122%; with IGROV1 ovarian it was 70.6%; with OVCAR-3 ovarian, 128%. The growth was 85.5% in the test with HS 578T breast and 95.3% in the test with NCI/ADR-RES ovarian.

Turning to `CN(C)c1nc(NCCNS(=O)(=O)c2ccc(C(=O)/C=C/c3ccc(C(F)(F)F)cc3)cc2)nc(N2CCOCC2)n1`, the growth in the test with SK-MEL-2 melanoma was 74.8%; with EKVX NSCLC, 37.1%; in the test with SN12C renal, 39.9%; in the test on UO-31 renal, -61.9% (active); in the test with TK-10 renal it was 70.4%; in the test on ACHN renal, -33.2% (active). The growth in the test on CAKI-1 renal is -32.7% (active); with A498 renal, 72.5%; with CCRF-CEM leukemia it was -29% (active); in the test with MOLT-4 leukemia, -19.1% (active); in the test on SR leukemia, -23% (active); with RPMI-8226 leukemia, -44.2% (active). Besides, the growth in the test on OVCAR-8 ovarian is 1.73% (active); in the test on OVCAR-5 ovarian, 5.43% (active); in the test with OVCAR-4 ovarian, 56.5%; with SK-OV-3 ovarian, 76.2%; in the test on IGROV1 ovarian, -93.9% (active); in the test on OVCAR-3 ovarian, -43% (active). In addition, the values for the growth with HS 578T breast and in the test with NCI/ADR-RES ovarian were 67.8% and -31.5% (active), respectively.

For `CC(C)(C)C(=O)C1CC(C#N)=C2C=Cc3c(ccc4ccccc34)N21` (stereo not given), the growth with SK-MEL-2 melanoma was 92.4%; with EKVX NSCLC it was 79.7%; with SN12C renal it was 92.4%; in the test on UO-31 renal, 90.5%; in the test with TK-10 renal, 92.6%; in the test on ACHN renal it was 85.2%. Besides, the growth in the test on CAKI-1 renal was 86.7%; in the test on A498 renal it was 144%; in the test with CCRF-CEM leukemia it was 91.4%; with MOLT-4 leukemia, 81.6%; in the test with SR leukemia, 94.3%; with RPMI-8226 leukemia, 75%. Besides, the growth in the test on OVCAR-8 ovarian was 71.2%; in the test on OVCAR-5 ovarian it was 121%; in the test with OVCAR-4 ovarian it was 79.3%; in the test on SK-OV-3 ovarian it was 75%; in the test on IGROV1 ovarian, 92.9%; in the test with OVCAR-3 ovarian, 96.3%. Also, the figures for the growth in the test with HS 578T breast and in the test with NCI/ADR-RES ovarian were 30.6% and 81.9%, respectively.

Take `O=C1Nc2cc(-c3ccc(NS(=O)(=O)c4ccc(F)c(Cl)c4)cc3)ccc2/C1=C/c1ccc[nH]1`: the growth in the test with SK-MEL-2 melanoma is 55.8%; in the test on EKVX NSCLC it was 1.79% (active); with SN12C renal, 55.3%; in the test on UO-31 renal, 35.6%; in the test with TK-10 renal, 54.5%; in the test with ACHN renal, 6.04% (active). The growth in the test on CAKI-1 renal was 33%; in the test with A498 renal, 52.1%; in the test on CCRF-CEM leukemia it was 39.7%; in the test on MOLT-4 leukemia, 11.7%; with SR leukemia, 6.77% (active); in the test on RPMI-8226 leukemia, 21.4%. The growth in the test on OVCAR-8 ovarian is 34.9%; with OVCAR-5 ovarian it was 19.7%; in the test on OVCAR-4 ovarian, 26.4%; in the test on SK-OV-3 ovarian it was 39.6%; in the test on IGROV1 ovarian, 45.9%; in the test on OVCAR-3 ovarian, 56.9%. Besides, the values for the growth in the test with HS 578T breast and in the test on NCI/ADR-RES ovarian were 45.6% and 29.7%, respectively.

`COc1sc(/C=N/NC(=O)c2[nH]c3ccc(Br)cc3c2-c2ccccc2)cc1Cl`: the growth with SK-MEL-2 melanoma was -9.93% (active); with EKVX NSCLC it was -12.3% (active); with SN12C renal, -26.6% (active); in the test with UO-31 renal, -5.09% (active); in the test with TK-10 renal, 9.67% (active); in the test on ACHN renal, -67.9% (active). Besides, the growth was -46.4% (active) in the test with CAKI-1 renal; 9.37% (active) with A498 renal; 9.12% (active) with CCRF-CEM leukemia; -3.08% (active) with MOLT-4 leukemia; 11.1% in the test with SR leukemia; 12.7% with RPMI-8226 leukemia. The growth in the test on OVCAR-8 ovarian was -30.4% (active); with OVCAR-5 ovarian, -29.3% (active); with OVCAR-4 ovarian it was 29.9%; in the test with SK-OV-3 ovarian, 12.1%; in the test on IGROV1 ovarian, -41.1% (active); with OVCAR-3 ovarian, 4.74% (active). Moreover, the growth in the test with HS 578T breast was 7.66% (active); in the test on NCI/ADR-RES ovarian it was -48.7% (active).

Consider `Cc1cc(C)c2[nH]c(=O)c(C(c3nnnn3Cc3ccc4c(c3)OCO4)N3CCN(C)CC3)cc2c1` (stereo not given), for which the growth in the test with SK-MEL-2 melanoma is 105%; in the test with EKVX NSCLC it was 106%; with SN12C renal it was 108%; with UO-31 renal, 103%; in the test on TK-10 renal, 115%; in the test with ACHN renal it was 106%. Further, the growth in the test with CAKI-1 renal was 97.7%; in the test with A498 renal, 102%; with CCRF-CEM leukemia it was 119%; in the test with MOLT-4 leukemia, 82.3%; with SR leukemia, 96.9%; in the test with RPMI-8226 leukemia it was 100%. The growth in the test with OVCAR-8 ovarian was 114%; in the test with OVCAR-5 ovarian, 108%; in the test on OVCAR-4 ovarian it was 108%; with SK-OV-3 ovarian, 111%; with IGROV1 ovarian, 111%; with OVCAR-3 ovarian, 122%. The growth in the test on HS 578T breast and with NCI/ADR-RES ovarian was 108% throughout.

Regarding `O=C(Nc1nc2ccc([N+](=O)[O-])cc2s1)Nc1ccc(Cl)cc1Cl`, the growth was 65% in the test with SK-MEL-2 melanoma; 40.7% with EKVX NSCLC; 29.4% with SN12C renal; 59.8% in the test with UO-31 renal; 40.9% with TK-10 renal; 37.3% in the test on ACHN renal. The growth in the test with CAKI-1 renal is 57.2%; with A498 renal, -0.785% (active); in the test on CCRF-CEM leukemia it was 42.1%; in the test on MOLT-4 leukemia it was 33.9%; in the test with SR leukemia it was 47.6%; in the test on RPMI-8226 leukemia it was 23.5%. The growth with OVCAR-8 ovarian was 48.4%; in the test on OVCAR-5 ovarian, 84.6%; in the test on OVCAR-4 ovarian it was 54.6%; in the test with SK-OV-3 ovarian, 4.05% (active); with IGROV1 ovarian, 60.7%; with OVCAR-3 ovarian it was 65.4%. In addition, the growth with HS 578T breast was 46.4%; in the test on NCI/ADR-RES ovarian, 26.6%.

For the origin of these results see PubChem BioAssay (NCI).
